Holding throughout (test): log2 ratio of Biotin-Ahx-Ub-VS probe labelling (fragment/DMSO); higher = less target engagement (more negative = stronger competition), active = hit call of the paper (q ≤ 0.05, log2 ratio ≤ -1)
Holding throughout (settings): compound concentration: 200 uM; treatment time: 3 h

In experiment [1] the target is T1, OTUD6B (UniProt Q8N6M0).
T1 sequence (whole entry): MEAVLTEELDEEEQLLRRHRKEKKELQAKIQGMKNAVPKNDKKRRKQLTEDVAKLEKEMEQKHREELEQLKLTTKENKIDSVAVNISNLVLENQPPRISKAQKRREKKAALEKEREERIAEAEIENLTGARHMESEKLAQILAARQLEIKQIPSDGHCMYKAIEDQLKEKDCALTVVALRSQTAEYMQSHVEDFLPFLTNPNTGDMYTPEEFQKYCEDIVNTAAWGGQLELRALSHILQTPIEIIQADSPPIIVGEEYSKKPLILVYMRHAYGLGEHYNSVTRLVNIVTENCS
The method, boiled down: (§1)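 HEK293T lysate, 495 µg per sample in Tris/CHAPS/IGEPAL buffer with protease inhibitors, was treated in triplicate with fragment at 200 µM or vehicle for 3 h and then with Biotin-Ahx-Ub-VS at 0.5 µM final for 1 h. Labelled DUBs were NeutrAvidin-enriched, digested with LysC and trypsin, and run by diaPASEF LC-MS/MS. Spectronaut label-free quantities were global-median-normalised, and values are average log2 fragment/vehicle ratios by unpaired t-test on proteins with ≥2 unique peptides.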

The target of experiment [2] is T2, OTUD7B (UniProt Q6GQQ9).
T2 sequence (whole entry): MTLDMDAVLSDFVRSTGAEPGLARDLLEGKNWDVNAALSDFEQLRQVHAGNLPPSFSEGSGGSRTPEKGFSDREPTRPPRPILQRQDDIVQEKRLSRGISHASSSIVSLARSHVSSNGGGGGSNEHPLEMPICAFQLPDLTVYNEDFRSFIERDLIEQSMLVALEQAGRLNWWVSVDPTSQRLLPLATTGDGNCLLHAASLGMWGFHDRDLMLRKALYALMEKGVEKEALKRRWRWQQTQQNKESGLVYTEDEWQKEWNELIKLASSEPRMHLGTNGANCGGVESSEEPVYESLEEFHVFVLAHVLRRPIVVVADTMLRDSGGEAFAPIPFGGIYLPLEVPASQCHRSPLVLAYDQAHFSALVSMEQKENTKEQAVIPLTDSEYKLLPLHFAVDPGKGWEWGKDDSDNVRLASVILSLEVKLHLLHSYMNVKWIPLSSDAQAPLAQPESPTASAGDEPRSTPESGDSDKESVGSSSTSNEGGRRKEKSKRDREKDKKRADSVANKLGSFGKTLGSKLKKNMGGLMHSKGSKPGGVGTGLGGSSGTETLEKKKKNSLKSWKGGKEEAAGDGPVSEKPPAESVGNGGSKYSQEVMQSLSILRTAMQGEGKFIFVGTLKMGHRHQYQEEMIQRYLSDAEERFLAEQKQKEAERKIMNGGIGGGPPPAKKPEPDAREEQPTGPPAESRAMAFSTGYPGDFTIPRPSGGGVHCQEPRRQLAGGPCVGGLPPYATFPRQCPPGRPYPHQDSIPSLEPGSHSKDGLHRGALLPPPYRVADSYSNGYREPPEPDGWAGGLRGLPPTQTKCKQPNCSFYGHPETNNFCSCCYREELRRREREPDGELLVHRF
The essentials: as §1

For experiment [3], the target named is PRPF8 (UniProt Q6P2Q9). The essentials: as §1
Experiment [4] addresses T3, PSMD7 (UniProt P51665).
T3 sequence (whole entry): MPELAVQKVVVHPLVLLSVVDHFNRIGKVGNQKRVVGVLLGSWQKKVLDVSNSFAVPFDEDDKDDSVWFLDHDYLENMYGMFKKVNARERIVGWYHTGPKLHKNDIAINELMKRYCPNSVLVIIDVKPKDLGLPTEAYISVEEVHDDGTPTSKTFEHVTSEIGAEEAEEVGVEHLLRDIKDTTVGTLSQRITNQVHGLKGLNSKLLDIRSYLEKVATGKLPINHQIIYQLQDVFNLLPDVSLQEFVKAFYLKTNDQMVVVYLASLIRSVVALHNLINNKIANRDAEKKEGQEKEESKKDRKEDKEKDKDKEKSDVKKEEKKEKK
The essentials: as §1

Experiment [5] has as its target UCHL1 (UniProt P09936). The essentials:
as §1

In experiment [6] the target is T4, UCHL3 (UniProt P15374).
T4 sequence (whole entry): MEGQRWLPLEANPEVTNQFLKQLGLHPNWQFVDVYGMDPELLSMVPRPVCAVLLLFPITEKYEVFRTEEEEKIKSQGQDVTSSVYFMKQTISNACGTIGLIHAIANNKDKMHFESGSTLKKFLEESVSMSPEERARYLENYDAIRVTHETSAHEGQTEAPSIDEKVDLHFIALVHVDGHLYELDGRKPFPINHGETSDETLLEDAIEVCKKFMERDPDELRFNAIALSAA
The method, boiled down: as §1

Experiment [7] has as its target T5, UCHL5 (UniProt Q9Y5K5).
T5 sequence (whole entry): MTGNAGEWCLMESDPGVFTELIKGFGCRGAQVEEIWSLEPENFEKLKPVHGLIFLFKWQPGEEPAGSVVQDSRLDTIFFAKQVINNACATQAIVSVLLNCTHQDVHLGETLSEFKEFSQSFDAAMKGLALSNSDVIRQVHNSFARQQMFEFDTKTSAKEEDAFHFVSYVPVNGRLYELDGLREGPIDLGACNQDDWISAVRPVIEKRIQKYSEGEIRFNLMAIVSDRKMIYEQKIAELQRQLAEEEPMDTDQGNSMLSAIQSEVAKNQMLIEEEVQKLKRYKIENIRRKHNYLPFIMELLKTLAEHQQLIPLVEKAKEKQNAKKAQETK
The method, boiled down:
as §1

In experiment [8] the target is USP10 (UniProt Q14694). The essentials: as §1
Experiment [9] concerns the target T6, USP15 (UniProt Q9Y4E8).
T6 sequence (whole entry): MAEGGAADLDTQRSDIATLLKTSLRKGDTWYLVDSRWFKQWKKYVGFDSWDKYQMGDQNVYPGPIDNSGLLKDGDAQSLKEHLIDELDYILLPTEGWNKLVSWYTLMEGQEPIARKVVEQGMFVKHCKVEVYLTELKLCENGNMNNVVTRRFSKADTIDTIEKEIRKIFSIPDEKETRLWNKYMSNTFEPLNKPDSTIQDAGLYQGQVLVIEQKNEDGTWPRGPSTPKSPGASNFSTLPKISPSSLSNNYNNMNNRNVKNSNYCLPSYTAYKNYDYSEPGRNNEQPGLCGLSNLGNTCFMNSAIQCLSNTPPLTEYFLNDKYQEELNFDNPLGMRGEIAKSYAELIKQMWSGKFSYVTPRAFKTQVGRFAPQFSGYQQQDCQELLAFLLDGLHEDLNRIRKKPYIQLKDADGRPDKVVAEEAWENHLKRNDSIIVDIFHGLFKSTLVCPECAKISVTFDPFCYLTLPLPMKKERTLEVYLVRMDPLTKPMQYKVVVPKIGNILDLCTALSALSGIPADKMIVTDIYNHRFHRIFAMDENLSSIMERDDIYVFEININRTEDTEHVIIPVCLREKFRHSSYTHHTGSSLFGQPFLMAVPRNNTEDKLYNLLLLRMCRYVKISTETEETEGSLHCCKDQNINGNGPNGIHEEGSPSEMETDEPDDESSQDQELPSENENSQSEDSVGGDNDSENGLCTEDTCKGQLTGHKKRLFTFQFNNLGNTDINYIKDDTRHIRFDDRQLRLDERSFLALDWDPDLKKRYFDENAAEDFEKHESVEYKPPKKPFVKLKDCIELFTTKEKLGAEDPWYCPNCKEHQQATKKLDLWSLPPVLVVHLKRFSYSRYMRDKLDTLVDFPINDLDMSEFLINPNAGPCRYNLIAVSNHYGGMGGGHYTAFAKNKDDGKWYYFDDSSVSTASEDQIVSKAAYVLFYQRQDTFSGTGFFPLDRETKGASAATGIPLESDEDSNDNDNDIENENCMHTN
The essentials: as §1

The target of experiment [10] is USP16 (UniProt Q9Y5T5). The essentials:
as §1

Molecules are shown by their SMILES. A number with no mark means an inactive call.

Chain of USP16 (Q9Y5T5 whole entry, looked up): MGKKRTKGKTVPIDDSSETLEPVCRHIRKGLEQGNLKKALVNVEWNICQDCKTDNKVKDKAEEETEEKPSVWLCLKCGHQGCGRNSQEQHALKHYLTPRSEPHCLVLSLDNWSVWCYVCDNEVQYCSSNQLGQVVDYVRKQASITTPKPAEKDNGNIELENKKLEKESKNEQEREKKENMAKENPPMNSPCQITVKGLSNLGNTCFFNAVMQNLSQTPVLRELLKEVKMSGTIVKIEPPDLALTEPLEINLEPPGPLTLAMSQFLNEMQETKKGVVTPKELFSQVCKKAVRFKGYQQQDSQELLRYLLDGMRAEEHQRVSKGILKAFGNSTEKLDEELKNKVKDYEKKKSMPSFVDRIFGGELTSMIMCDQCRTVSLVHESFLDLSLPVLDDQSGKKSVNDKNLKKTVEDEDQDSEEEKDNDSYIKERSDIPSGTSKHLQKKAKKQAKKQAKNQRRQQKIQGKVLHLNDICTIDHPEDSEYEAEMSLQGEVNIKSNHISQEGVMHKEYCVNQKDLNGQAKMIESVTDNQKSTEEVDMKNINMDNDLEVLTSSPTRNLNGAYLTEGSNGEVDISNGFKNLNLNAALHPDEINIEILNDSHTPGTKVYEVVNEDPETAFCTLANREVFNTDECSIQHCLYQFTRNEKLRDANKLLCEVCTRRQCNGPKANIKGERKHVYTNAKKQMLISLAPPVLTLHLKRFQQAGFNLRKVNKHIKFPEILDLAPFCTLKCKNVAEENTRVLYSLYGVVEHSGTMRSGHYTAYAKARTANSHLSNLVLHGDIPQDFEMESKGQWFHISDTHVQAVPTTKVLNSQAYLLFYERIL
Chain of UCHL1 (P09936 whole entry, looked up): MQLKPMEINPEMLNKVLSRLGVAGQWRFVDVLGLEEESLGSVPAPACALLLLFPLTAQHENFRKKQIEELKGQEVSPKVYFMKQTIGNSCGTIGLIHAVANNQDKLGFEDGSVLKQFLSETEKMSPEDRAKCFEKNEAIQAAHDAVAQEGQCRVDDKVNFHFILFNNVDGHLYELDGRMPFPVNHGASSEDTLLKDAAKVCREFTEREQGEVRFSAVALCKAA
Chain of USP10 (Q14694 whole entry): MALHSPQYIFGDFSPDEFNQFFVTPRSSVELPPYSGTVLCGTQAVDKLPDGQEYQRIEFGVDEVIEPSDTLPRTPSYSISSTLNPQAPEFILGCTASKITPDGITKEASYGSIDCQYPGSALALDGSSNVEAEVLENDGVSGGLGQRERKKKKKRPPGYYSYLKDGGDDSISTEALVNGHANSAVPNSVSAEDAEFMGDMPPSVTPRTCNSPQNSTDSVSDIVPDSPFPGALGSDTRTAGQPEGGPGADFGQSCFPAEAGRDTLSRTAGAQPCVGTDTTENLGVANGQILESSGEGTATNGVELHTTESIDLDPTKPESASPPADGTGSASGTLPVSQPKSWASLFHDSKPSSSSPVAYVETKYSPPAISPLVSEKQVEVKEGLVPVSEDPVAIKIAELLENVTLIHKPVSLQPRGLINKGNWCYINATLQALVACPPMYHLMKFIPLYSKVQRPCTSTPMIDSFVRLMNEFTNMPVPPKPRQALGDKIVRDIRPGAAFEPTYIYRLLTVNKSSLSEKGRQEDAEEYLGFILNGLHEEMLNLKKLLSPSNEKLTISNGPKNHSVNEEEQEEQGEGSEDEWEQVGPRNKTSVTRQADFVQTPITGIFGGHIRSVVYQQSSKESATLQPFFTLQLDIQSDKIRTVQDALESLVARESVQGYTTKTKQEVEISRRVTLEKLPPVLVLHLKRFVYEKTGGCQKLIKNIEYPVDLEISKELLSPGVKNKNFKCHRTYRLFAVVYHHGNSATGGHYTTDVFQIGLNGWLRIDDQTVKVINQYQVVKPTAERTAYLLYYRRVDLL

Regarding `O=C(CCl)NCc1noc(C2CC2)n1`, the “log2 ratio of Biotin-Ahx-Ub-VS probe labelling” value in experiment [1] is -0.344; in [2] it was -0.572; in experiment [3], -0.106; in [4], -0.219; in [5], -1.67 (active); in [6], 0.307. The “log2 ratio of Biotin-Ahx-Ub-VS probe labelling” value in [7] is -0.363; in experiment [8] it was -0.164; in experiment [9] it was -0.193; in [10], -0.127.
